# Structures can show the parent of a compound that is named as a salt.
# Legend:
# Settings in all cases: incubation time: 27 h, anaerobic, 37 °C;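 for the amine columns active = adjusted P below 0.05 in both replicates with a change the same way and a mean fold change under 0.8 or over 1.25; inactive = the rest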
# [1] = tested on: Clostridium sporogenes DSM 1664; assay: growth (OD595) fold change vs plate DMSO controls (fold change (ratio)); higher = more growth
# How it was run: (§1)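 Absorbance at 595 nm was read after shaking the anaerobic mGAM cultures, which had grown in 96-well plates for 27 h at 37 °C. After blank subtraction and background correction against 20 µM compound solutions in water, a calibration factor of 5 gave OD values. Growth is the fold change against the median of the plate's DMSO controls. Values are the mean of 2 biological replicates, with fold changes above 1.5 set to NA.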
# Escherichia coli IAI1 [2] = assay: as above
# How it was run: as §1
# [3] = tested on: Klebsiella aerogenes DSM 30053; assay: as above
# How it was run: as §1
# [4] = tested on: Ruminococcus gnavus DSM 108212; assay: as above
# How it was run: as §1
# [5] = tested on: Klebsiella aerogenes DSM 30053; assay: fold change of Histamine concentration vs plate DMSO controls (fold change (ratio)); higher = more amine produced, active = hit call of the paper (significant change in both replicates, either direction)
# How it was run: (§2)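 In 80 µL wells, cultures of four gut bacterial strains in mGAM started at OD 0.1 before a 1:1 dilution and grew anaerobically at 37 °C for 27 h. Compounds were added to 20 µM final, except sweeteners at 50 µM final. After extraction of whole cultures with cold acetonitrile/methanol plus 0.1% formic acid and centrifugation, amines were measured by LC–triple-quadrupole MS in dynamic MRM mode against external calibration curves, with within-batch drift correction. Values give fold change over DMSO controls on the same plate, averaged across 2 biological replicates.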
# [6] = tested on: Clostridium sporogenes DSM 1664; assay: fold change of Tryptamine concentration vs plate DMSO controls (fold change (ratio)); higher = more amine produced, active = hit call of the paper (significant change in both replicates, either direction)
# How it was run: as §2
# [7] = tested on: Ruminococcus gnavus DSM 108212; assay: as above
# How it was run: as §2
# Escherichia coli IAI1 [8] = assay: fold change of Putrescine concentration vs plate DMSO controls (fold change (ratio)); higher = more amine produced, active = hit call of the paper (significant change in both replicates, either direction)
# How it was run: as §2
# [9] = tested on: Klebsiella aerogenes DSM 30053; assay: as above
# How it was run: as §2
# Escherichia coli IAI1 [10] = assay: fold change of Cadaverine concentration vs plate DMSO controls (fold change (ratio)); higher = more amine produced, active = hit call of the paper (significant change in both replicates, either direction)
# How it was run: as §2
# [11] = tested on: Klebsiella aerogenes DSM 30053; assay: as above
# How it was run: as §2
# [12] = tested on: Ruminococcus gnavus DSM 108212; assay: fold change of 2-Phenylethylamine concentration vs plate DMSO controls (fold change (ratio)); higher = more amine produced, active = hit call of the paper (significant change in both replicates, either direction)
# How it was run: as §2
Compound,growth [1],growth (Escherichia coli IAI1 [2]),growth [3],growth [4],fold change of Histamine concentration [5],fold change of Tryptamine concentration [6],fold change of Tryptamine concentration [7],fold change of Putrescine concentration (Escherichia coli IAI1 [8]),fold change of Putrescine concentration [9],fold change of Cadaverine concentration (Escherichia coli IAI1 [10]),fold change of Cadaverine concentration [11],fold change of 2-Phenylethylamine concentration [12]
CCCCC(O)c1ccccc1 (stereo not drawn) [Fenipentol] (20 µM),0.995,1.05,1.03,0.948,0.969 (inactive),0.989 (inactive),1.01 (inactive),1.01 (inactive),0.987 (inactive),1.03 (inactive),1.01 (inactive),1.04 (inactive)
Cn1c(=O)c2c(ncn2C)n(C)c1=O [Caffeine] (20 µM),1.15,0.986,0.977,0.963,1.07 (inactive),0.982 (inactive),1.06 (inactive),0.987 (inactive),0.997 (inactive),1.03 (inactive),0.987 (inactive),1.06 (inactive)
OCC(O)CN1CCN(c2ccccc2)CC1 (stereo not drawn) [Dropropizine] (20 µM),0.934,1.02,1.02,1.1,1.08 (inactive),1.04 (inactive),1.05 (inactive),0.998 (inactive),1 (inactive),1.04 (inactive),0.992 (inactive),1.05 (inactive)
C1N2CN3CN1CN(C2)C3 [Methenamine] (20 µM),0.885,0.986,1.02,1.16,0.978 (inactive),1.05 (inactive),1.04 (inactive),1.01 (inactive),0.982 (inactive),1 (inactive),0.993 (inactive),1.03 (inactive)
Cc1ccc(C(C)NC(=O)[C@@H](NC(=O)OC(C)C)C(C)C)cc1 (stereo partly drawn) (20 µM),1.07,1.02,1.04,0.999,1.02 (inactive),1.02 (inactive),1.03 (inactive),0.974 (inactive),1 (inactive),1.03 (inactive),1.02 (inactive),1.07 (inactive)
Cc1ccc(S(=O)(=O)NC(=O)NN2CCCCCC2)cc1 [Tolazamide] (20 µM),0.935,1.09,1.04,1.19,0.975 (inactive),1.02 (inactive),1.14 (inactive),1.05 (inactive),0.974 (inactive),1.02 (inactive),1.02 (inactive),1.18 (inactive)
CNC(=C[N+](=O)[O-])NCCSCc1csc(CN(C)C)n1 [Nizatidine] (20 µM),1.13,1.02,1.01,1.09,1.04 (inactive),0.99 (inactive),0.971 (inactive),0.988 (inactive),1.03 (inactive),0.984 (inactive),1 (inactive),0.954 (inactive)
"CC(C)NC[C@H](O)COc1ccc(CC(N)=O)cc1 [(S,-) Atenolol] (20 µM)",0,0.913,1.01,0.825,1.04 (inactive),0.0316 (active),0.944 (inactive),0.847 (inactive),1.03 (inactive),0.954 (inactive),1.02 (inactive),0.909 (inactive)
CCc1nc(N)nc(N)c1-c1ccc(Cl)cc1 [Pyrimethamine] (20 µM),1.05,0.96,0.961,1.17,1.07 (inactive),1.01 (inactive),0.912 (inactive),0.792 (inactive),0.977 (inactive),1.32 (active),0.989 (inactive),0.819 (inactive)
CCCOC(=O)NCCCN(C)C (20 µM),1.08,0.981,0.968,1.17,1.06 (inactive),1.05 (inactive),1.09 (inactive),0.952 (inactive),0.821 (inactive),0.93 (inactive),1.05 (inactive),1.22 (inactive)
C=C(C)[C@@H]1CC=C(/C=N/O)CC1 [Perillartine] (50 µM),1.04,1.04,1.09,1.11,0.933 (inactive),1.02 (inactive),1 (inactive),0.985 (inactive),1.03 (inactive),0.99 (inactive),1.02 (inactive),1 (inactive)
CCN(CC)C(=O)N1CCN(C)CC1 [Diethylcarbamazine citrate] (20 µM),1.12,0.975,1.04,0.977,0.954 (inactive),1.03 (inactive),0.976 (inactive),0.988 (inactive),0.985 (inactive),1.02 (inactive),1 (inactive),0.905 (inactive)
O=C(O)Cc1ccccc1Nc1c(Cl)cccc1Cl [Diclofenac sodium] (20 µM),0.954,0.984,0.986,1.03,1.06 (inactive),0.699 (active),0.988 (inactive),1.02 (inactive),1 (inactive),1.01 (inactive),1 (inactive),0.989 (inactive)
CNCCC=C1c2ccccc2C=Cc2ccccc21 [Norcyclobenzaprine] (20 µM),1.1,1.02,1.01,1.09,0.997 (inactive),0.985 (inactive),0.939 (inactive),1 (inactive),0.993 (inactive),1.02 (inactive),0.994 (inactive),0.935 (inactive)
CCOc1nc2cccc(C(=O)O)c2n1Cc1ccc(-c2ccccc2-c2nnn[nH]2)cc1 [Candesartan] (20 µM),1.16,0.982,1.01,1.19,0.965 (inactive),1.04 (inactive),0.975 (inactive),0.981 (inactive),1 (inactive),1.03 (inactive),1.01 (inactive),0.947 (inactive)
CC(C)(C)NCC(O)CSc1nc(-c2ccc(C(N)=O)s2)cs1 (stereo not drawn) [Arotinolol hydrochloride] (20 µM),1.07,1.02,1.02,1.01,1.01 (inactive),1.01 (inactive),1.05 (inactive),0.978 (inactive),1 (inactive),0.928 (inactive),0.989 (inactive),1.1 (inactive)
CNCCc1ccccn1 [Betahistine mesylate] (20 µM),1.26,1,1.02,1.25,0.991 (inactive),0.994 (inactive),1.02 (inactive),1.03 (inactive),0.995 (inactive),0.967 (inactive),0.993 (inactive),1.01 (inactive)
C[C@@H]1[C@H](O)[C@@H](C)/C=C/C=C/C=C/C=C/C=C/C=C/C=C/[C@H](O[C@@H]2O[C@H](C)[C@@H](O)[C@H](N)[C@@H]2O)C[C@@H]2O[C@](O)(C[C@@H](O)C[C@@H](O)[C@H](O)CC[C@@H](O)C[C@@H](O)CC(=O)O[C@H]1C)C[C@H](O)[C@H]2C(=O)O [Amphotericin B] (20 µM),0.881,1.01,0.982,0.469,1.01 (inactive),0.985 (inactive),1.09 (inactive),1.23 (inactive),0.957 (inactive),1.09 (inactive),1.14 (inactive),1.25 (inactive)
COC(=O)Nc1nc2ccc(SC(C)C)cc2[nH]1 [Methiazole] (20 µM),0.921,1,1.24,1.08,0.952 (inactive),1.04 (inactive),0.938 (inactive),0.996 (inactive),1.01 (inactive),1.04 (inactive),1.02 (inactive),0.929 (inactive)
Nc1c(CC(=O)O)cccc1C(=O)c1ccc(Br)cc1 [Bromfenac] (20 µM),1.21,1.15,1.04,1.13,0.965 (inactive),1.01 (inactive),1.08 (inactive),1.02 (inactive),1 (inactive),0.911 (inactive),1.01 (inactive),1.15 (inactive)
C#C[C@]1(O)CC[C@H]2[C@@H]3CCC4=CC(=O)CC[C@@H]4[C@H]3CC[C@@]21CC [(D-) Norgestrel] (20 µM),1.06,0.994,1.02,0.996,1.05 (inactive),1.01 (inactive),1.01 (inactive),0.982 (inactive),0.998 (inactive),1.03 (inactive),0.985 (inactive),0.978 (inactive)
c1ccc2c(c1)Cc1ccccc1-2 [Fluorene] (20 µM),1,1.04,1.07,1.09,0.932 (inactive),0.97 (inactive),1 (inactive),1.05 (inactive),1.02 (inactive),0.914 (inactive),1.02 (inactive),0.967 (inactive)
C[C@@H]1O[C@@H](O[C@H]2[C@H](Oc3cc(O)c(C(=O)CCc4ccc(O)cc4)c(O)c3)O[C@H](CO)[C@@H](O)[C@@H]2O)[C@H](O)[C@H](O)[C@H]1O [Naringin Dihydrochalcone] (50 µM),1.1,0.965,1.05,1.2,0.958 (inactive),0.968 (inactive),1 (inactive),0.983 (inactive),0.996 (inactive),1.13 (inactive),1.01 (inactive),0.966 (inactive)
Cc1cccc(C)c1NC(=O)CC12CCCN1CCC2 [Pilsicainide Hydrochloride] (20 µM),0.937,1.04,1.01,1.04,0.986 (inactive),0.995 (inactive),1.05 (inactive),1.05 (inactive),0.984 (inactive),1.03 (inactive),0.98 (inactive),1.06 (inactive)

# From the supplement of paper PMC12494721
